From PubChem BioAssay
Giardia FBPA inh: blocks Giardia fructose-bisphosphate aldolase activity; A8B2U2; purified Giardia FBPA; Potency, µM (highest dose often 59.6 µM), for inactives: at the top dose activity, negative = inhibition, hits mostly inhibitors; 0.71% of 290,000 active; also: nearly all actives have a fitted effect of over 55% in size
Target sequence (A8B2U2 whole entry, looked up): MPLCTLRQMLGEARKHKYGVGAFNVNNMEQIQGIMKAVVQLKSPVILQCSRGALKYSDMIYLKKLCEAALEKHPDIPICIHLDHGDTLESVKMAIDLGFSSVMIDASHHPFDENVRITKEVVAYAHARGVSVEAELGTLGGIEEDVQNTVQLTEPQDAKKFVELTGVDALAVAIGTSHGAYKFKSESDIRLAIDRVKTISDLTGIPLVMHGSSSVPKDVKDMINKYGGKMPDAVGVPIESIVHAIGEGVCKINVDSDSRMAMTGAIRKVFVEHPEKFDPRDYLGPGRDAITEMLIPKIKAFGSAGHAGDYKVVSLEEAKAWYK
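Giardia FBPA (40 nM reagent) was preincubated 10 min at RT with compound (up to 57.5 uM final), then substrate plus GAPDH/TPI/NAD/arsenate coupling system with diaphorase/resazurin was added; resorufin fluorescence (525/598 nm) was read after 20 min.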
Cruzain inh Det: inhibitors of Trypanosoma cruzi cruzain with detergent; P25779; purified cruzain, Z-FR-AMC fluorescence, 0.01% Triton; Potency, µM, without a hit: max response, negative = inhibition, usual class: inhibitors; 0.43% of 200,000 active; AID 1478;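 also: plate controls were neutral wells for no effect and buffer without enzyme for full effect; nearly all actives have a fitted effect of over 40% in size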
Target sequence (P25779 123-467 limits assumed): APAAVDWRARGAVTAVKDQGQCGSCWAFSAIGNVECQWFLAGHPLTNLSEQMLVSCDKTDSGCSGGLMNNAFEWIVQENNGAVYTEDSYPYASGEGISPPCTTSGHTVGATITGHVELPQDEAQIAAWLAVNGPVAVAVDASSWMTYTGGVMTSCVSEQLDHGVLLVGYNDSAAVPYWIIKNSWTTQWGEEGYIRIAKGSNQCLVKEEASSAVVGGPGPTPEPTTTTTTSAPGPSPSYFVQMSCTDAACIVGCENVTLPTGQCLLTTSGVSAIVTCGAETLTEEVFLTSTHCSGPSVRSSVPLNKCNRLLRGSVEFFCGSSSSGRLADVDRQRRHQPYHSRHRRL
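Detergent-containing arm of a paired screen for aggregation-based inhibition: 0.01% Triton X-100 present. Cruzain at 1.5 nM cleaved 2 uM Z-FR-AMC at pH 5.5 with 5 mM DTT; AMC fluorescence gain over 60 s measured activity.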
Cruzain noTriton: inhibitors of Trypanosoma cruzi cruzain without detergent. P25779. purified cruzain, Z-FR-AMC fluorescence, no detergent. Potency, µM, for inactives: max response, negative = inhibition, actives largely listed as inhibitors. 2.3% of 200,000 active. AID 1476;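 also: plate controls were enzyme without inhibitor for no effect and buffer without enzyme for full effect; nearly all actives have a fitted effect of over 40% in size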
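Detergent-free condition (0.00005% Triton X-100) in acetate buffer pH 5.5 with DTT. 1.5 nM enzyme and compound were pre-mixed 15 min, then 2 uM Z-FR-AMC substrate added; reaction progress from fluorescence change between first and third reads (60 s).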
Starred values were filed as active, the others as inactive; ? = inconclusive; nt = no result given; [ ] = another dose, or the depositor's remark. This excerpt belongs to a sample that is enriched for hits. Calls follow the shape of the dose curve; as a rule, active = well fitted curve in the direction sought with a large enough effect; inconclusive = small, poorly fitted or top-dose-only effect, or another doubt; inactive = no such curve, though single readings can be large; an effect the other way counts as inactive or inconclusive. Unless noted, % is scaled to controls: 0 for no effect and ±100 for the full control effect; potency is read from the fitted curve at half-maximal effect.

SMILES | Giardia FBPA inh | Cruzain inh Det | Cruzain noTriton
CCCCc1ccc(NC(=O)COc2ccc(C(=O)Nc3ccccc3OC)cc2)cc1 | 2% | -6% | -10%
COc1ccc(NC(=O)CSc2nc(O)cc(=O)n2-c2ccccc2OC)cc1 | 17% | ? | 16µM*
CCOC(=O)/C(=N/Nc1ccc(OC)cc1)N1CCCc2ccccc21 | 16µM* | nt | nt
COC(=O)/C=C1\SC(=Nc2ccc(OC)cc2)NC1=O | 5% | nt | nt
CNC(=S)N1N=C(c2ccc(C)cc2)CC1c1ccc(Br)cc1 (stereo not drawn) | -5% | -2% | 2.5µM*
Cc1ccc(-c2nnn3c2nc(NCC(C)c2ccccc2)c2ccccc23)cc1 (stereo not drawn) | nt | 0% | 5µM*
O=C(O)Cc1c(O)ccc2ccccc12 | -2% | 0% | -2%
COc1ccc2c(CNCc3ccc(Cl)cc3)c(C(=O)O)n(Cc3ccccc3C)c2c1 | nt | -3% | 1%
COc1ccc(N(CC(O)Cn2c3ccccc3c3ccccc32)S(=O)(=O)c2ccccc2)cc1 (stereo not drawn) | -6% | 33% | 16µM*
O=C(CSc1nnc(-c2ccc(F)cc2)c2ccccc12)Nc1c(F)cccc1F | 4% | -7% | 16µM*
CCOC(=O)c1cccc(NC(=O)c2cc3c(Cl)nc4ccc(C)cc4c3s2)c1 | nt | 7% | -24%
CN1C(=O)C2(SCC(=O)N2c2cccc(C(F)(F)F)c2)c2ccccc21 (stereo not drawn) | nt | -6% | ?
COC(=O)c1ccc(CC(=O)c2ccc(O)cc2O)o1 | -3% | 1% | -12%
Cc1ccccc1NC(=O)CSc1nc2cc3c(cc2cc1C)CCC3 | 0% | -5% | 7%
CCN(CC)c1ccc(-c2sc(Nc3ccccc3)n[n+]2-c2ccc(F)cc2)cc1 | 2% | nt | nt
COc1cc(NC(=O)c2cc3cc4ccc(OC)c(Cl)c4nc3s2)cc(OC)c1 | nt | 0% | 8%
CC(C)Oc1ccc(C(=O)N(Cc2ccc(N(C)C)cc2)Cc2ccco2)cc1 | nt | -9% | 0%
CC(C)CCNC(=O)c1ccc2c(c1)N(Cc1cccc(Cl)c1)C(=O)c1ccccc1S2 | nt | 1% | ?
COc1ccc(N2CCN(C(=O)c3ccncc3)CC2)cc1 | 1% | 6% | 2%
CCCN1CCC(=O)N(C(CSc2ccc(Br)cc2)c2ccccc2)CC1 (stereo not drawn) | 10% | nt | nt
O=C(Nc1ccc(NC(=O)c2ccc(S(=O)(=O)c3ccccc3)cc2)cc1)c1ccccc1 | 5% | 15% | 4µM*
CC(=O)c1ccc2c(c1)C1C=CCC1C(c1ccncc1)N2 (stereo not drawn) | ? | -10% | 30%
CC(=O)OC[C@@H]1O[C@@H](O/N=C2/C[C@@H](O)[C@@H](O)[C@@H]3[C@@H]4C(=O)N(C5CCCCC5)C(=O)[C@H]4CC[C@H]23)[C@H](OC(C)=O)[C@H](OC(C)=O)[C@@H]1OC(C)=O | -1%[12.9 µM] | nt | nt
CN1CCN(c2ccccc2NC(=O)c2ccc(-c3ccc(Cl)cc3Cl)o2)CC1 | 0% | -20% | 1%
O=S(=O)(Nc1nc2ccccc2nc1NCc1ccco1)c1ccc(Cl)cc1 | 12% | -13% | 20µM*
SMILES | Giardia FBPA inh | Cruzain inh Det | Cruzain noTriton
CCOc1ccc(-n2c(/C=C/c3cccc(F)c3)nc3cc(OC)c(OC)cc3c2=O)cc1 | nt | -1% | -2%
O=C(NCCO)Nc1ccc2nc(-c3ccco3)c(-c3ccco3)nc2c1 | -59% | nt | nt
Cc1ccccc1NC(=O)Cn1nnc(C(=O)NCc2ccco2)c1N | 1% | 0% | 4%
O=C(COc1ccccc1F)NCc1nc2ccccc2[nH]1 | -1% | nt | nt
CN1CC[C@@]2(C)c3cc(O)ccc3N(C)[C@@H]12 | 4.5µM* | -4% | 1%
O=CN1CCN(CC(O)Cn2c3ccccc3c3ccccc32)CC1 (stereo not drawn) | -8% | nt | nt
O=C(NCCc1ccccc1)/C(=C\c1ccc([N+](=O)[O-])cc1)NC(=O)c1ccc(Br)cc1 | 0% | -2% | 6.3µM*
C=C(C)CSc1nc(-c2ccccc2)cc(-c2ccc(OC)cc2)c1C#N | nt | -4% | -29%
N=C(N)S[C@H]1c2ccccc2-c2cc([N+](=O)[O-])ccc21 | nt | 2% | -18%
CCOc1ccc(/C=C/c2nc(C#N)c(Nc3ccc(OC)cc3)o2)cc1 | nt | 0% | -25%
Cc1ccc(Cn2ccc(NC(=O)c3cc(-c4ccc(Br)cc4)on3)n2)cc1 | 8% | 3% | 4µM*
CN1C(=O)C2(c3ccccc31)N(c1cccc(C(F)(F)F)c1)C(=O)CS2(=O)=O (stereo not drawn) | nt | -3% | 5µM*
Cc1ccc(NC(=O)C2CCCN(c3nnc(C)c4c(C)n(-c5ccccc5)nc34)C2)c(Cl)c1 (stereo not drawn) | nt | -3% | -3%
COc1ccc(S(=O)(=O)Nc2ccc(N3CCOCC3)cc2)cc1 | 1% | nt | nt
Cc1ccc(N2CC(C(=O)N3CCC(C(=O)Nc4ccc(Br)cc4)CC3)CC2=O)cc1 (stereo not drawn) | 4% | nt | nt
COc1ccc(/C=N/NC(=O)c2cccnc2)cc1CN1CCCc2ccccc21 | -13% | nt | nt
C/C(=N\NC(=S)Nc1cccc(C)c1)c1ccco1 | 1% | nt | nt
COCCN(CCOC)S(=O)(=O)c1ccc(C(=O)Nc2sc3c(c2C(N)=O)CCCC3)cc1 | nt | -4% | 9%
CC(=O)c1ccc(-c2ccc(-c3cc(=O)oc4c(C(C)C)ccc(C)c34)cc2)cc1 | -2% | -2% | 8.9µM*
O=C1S/C(=C\c2ccccc2)C(=O)N1CC(O)Cn1c2ccccc2c2ccccc21 (stereo not drawn) | 1% | -4% | 32µM*
Cc1ccc2c(c1)-c1onc(C(=O)N(C)c3ccc(F)cc3)c1CO2 | nt | -1% | 1%
O=c1c2ccccc2oc2cc(O)c(C3COCC(CO)C(O)C(O)C3O)c(O)c12 (stereo not drawn) | ? | -3% | 0%
Cc1ccc(Cl)cc1-n1ncc2c(Nc3ccc4c(c3)OCCO4)ncnc21 | nt | 2% | -7%
COc1ccc(CCNC(=O)CCc2cn(Cc3ccccc3Cl)c3ccccc23)c(OC)c1 | nt | -3% | -8%
COC(=O)C(C)CCCC(C)CCCC(C)CCCC(C)C (stereo not drawn) | -3% | nt | nt
SMILES | Giardia FBPA inh | Cruzain inh Det | Cruzain noTriton
O=[N+]([O-])c1ccccc1-c1ccc(C(=S)N2CCCC2)o1 | 16µM* | nt | nt
COc1ccc(C2=NC3(CCCCCC3)N(CC(=O)Nc3ccc(C)c(C)c3)C2=O)cc1 | nt | 1% | -8%
O=C(O)c1cc(O)c2c(c1)[C@H]([C@H]1c3cc(C(=O)O)cc(O)c3C(=O)c3c(O[C@@H]4OC(CO)C(O)C(O)C4O)cccc31)c1cccc(O[C@@H]3OC(CO)C(O)C(O)C3O)c1C2=O (stereo partly drawn) | 18µM* | 16µM* | ?
CC(C)C(=O)NC(=O)C1CCCN1C(=O)/C=C/c1ccccc1 (stereo not drawn) | 3%[12.9 µM] | nt | nt
CCOC(=O)c1c(C)n(Cc2ccco2)c2c1cc(O)c1ccccc12 | ? | -2% | 25µM*
CC(C)[C@H](NC(=O)[C@H](CCCN=C(N)N)NC(=O)NC(Cc1ccccc1)C(=O)O)C(=O)NC(C=O)CCCN=C(N)N (stereo partly drawn) | 0% | 0.035µM* | 0.032µM*
CNc1nc(OCC(F)(F)F)nc(N2CCOCC2)n1 | 8% | 3% | -3%
Cc1cccc(CSc2nc(=O)c3c(n2C)NC(=O)CC3c2cc(F)cc(F)c2)c1 (stereo not drawn) | nt | -3% | -6%
CC(=O)C1=C(c2ccccc2)N(C(C)=O)n2c(nnc2C2CCCCC2)S1 | nt | -3% | 6%
COc1ccc(/C=C2\Oc3cc(OCC(N)=O)ccc3C2=O)cc1OC | 24% | nt | nt
CCc1ccc(NC(=O)CN2C(=O)C3(SCC(=O)N3c3ccccc3)c3ccccc32)cc1 (stereo not drawn) | nt | -4% | 3%
Cc1ccc(CSc2nc(-c3cccs3)ccc2C#N)cc1 | nt | -3% | 25µM*
